RE007 growth inh = less growth of the S. pombe RE007 Vpr strain; Potency, µM (doses to about 92.2 µM), for the others: top-dose activity change, negative = less growth, hits mostly inhibitors; 0.21% of 360,000 active; S. pombe RE007 Vpr strain, BacTiter-Glo ATP luminescence, 24 h; active means well fitted falling curve with a large enough effect; inconclusive means small, poorly fitted or top-dose-only effect; inactive means no such curve, though single readings can be large or run the other way; further: nearly all actives have a fitted effect of over 50% in size
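Fission yeast strain RE007, carrying one chromosomally integrated HIV-1 vpr copy, was seeded at OD 0.01 in PMG+AL medium with 23 nL pinned compound. After 24 h at 30 °C and 99% humidity, viability was read by BacTiter-Glo luminescence.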
AmpC inh no detg = blocks E. coli AmpC beta-lactamase in detergent-free assay | AID 485341 | 0.52% of 330,000 active | AmpC nitrocefin hydrolysis, absorbance 480 nm, 0.0001% Triton | Potency, µM (highest dose often 57.1 µM), for inactives: at the top dose activity change, negative = inhibition, most hits filed as inhibitors;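 further: plate controls were no compound for no effect and no enzyme for full effect; nearly all actives have a fitted effect of over 20% in size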
Target sequence (P00811 whole entry, looked up): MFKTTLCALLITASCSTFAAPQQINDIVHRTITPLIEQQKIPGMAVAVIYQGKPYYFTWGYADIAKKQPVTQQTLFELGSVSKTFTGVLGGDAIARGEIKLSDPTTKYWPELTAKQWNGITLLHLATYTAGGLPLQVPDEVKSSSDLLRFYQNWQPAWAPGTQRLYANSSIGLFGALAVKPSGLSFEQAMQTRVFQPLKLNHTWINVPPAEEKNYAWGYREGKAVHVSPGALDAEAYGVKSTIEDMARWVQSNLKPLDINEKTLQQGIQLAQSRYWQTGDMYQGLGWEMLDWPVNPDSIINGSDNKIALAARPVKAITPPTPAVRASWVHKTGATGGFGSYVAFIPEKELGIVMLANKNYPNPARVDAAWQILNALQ
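AmpC (5.3 nM in the dispensed reagent) in 20 mM phosphate pH 7.0 with 0.01% (detergent screen) or 0.0001% Triton X-100 was preincubated with compounds for 15 min at room temperature. Nitrocefin was then added from an 800 uM solution, and hydrolysis was followed at 480 nm.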
AMA1 RON2 block = disrupts binding of P. falciparum AMA1 to RON2. AlphaScreen AMA1-biotinylated RON2 peptide binding. Potency, µM (top dose mostly 58.2 µM), for inactives: top-dose activity change, negative = inhibition, actives largely listed as inhibitors. 0.2% of 360,000 active. AID 720542;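 further: 0% = vehicle wells and -100% = peptide control; nearly all actives have a fitted effect of over 45% in size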
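AMA1 (3D7) with his tag at 25 nM final met compounds first, then biotinylated RON2 peptide at 25 nM; detection used donor plus acceptor beads, 10 µg/mL apiece, read by AlphaScreen after 30 min at room temperature.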
AmpC inh detg = AmpC beta-lactamase inhibition with detergent present; 0.041% of 370,000 active; Potency, µM (series often up to 114 µM), without a hit: at the highest dose activity change, negative = inhibition, hits mostly inhibitors; AID 485294; AmpC hydrolysis of nitrocefin, absorbance 480 nm, 0.01% Triton; P00811;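 further: 0% = no-compound wells and -100% = no-enzyme wells; nearly all actives have a fitted effect of over 25% in size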
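20 mM phosphate pH 7.0 + 0.01% (detergent screen) or 0.0001% Triton X-100; 5.3 nM AmpC reagent; cpd preinc 15 min RT; nitrocefin (800 uM stock) to start; A480 q20 s × 4 min; Activity was normalised to no-enzyme and no-compound control wells.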
* = called active by the depositor; ? = inconclusive; · = not tested or not shown; [ ] = remark or other dose. Hits are enriched below; roughly 0.79% of the tested compounds scored in any of these assays. Unless noted, the call rests on the fitted dose curve; in most records, active means well fitted curve in the direction sought with a large enough effect; inconclusive means small, poorly fitted or top-dose-only effect, or another doubt; inactive means no such curve, though single readings can be large; an effect the other way counts as inactive or inconclusive. Unless noted, on the % scale 0 is the no-effect control and ±100 the full control effect; potency means the concentration at half of the fitted maximal effect.

SMILES	RE007 growth inh	AmpC inh no detg	AMA1 RON2 block	AmpC inh detg
O=C(CN1CCCC1)Nc1ccc(NC(=O)Nc2ccccc2Cl)cc1	-15.0%	15.8µM*	-1.5%	?
Cc1ccccc1N1C(=O)/C(=C/c2ccco2)C(=O)NC1=S	·	7.08µM*	·	44.7µM*
CCc1ccc(NC(=O)c2ccc(F)c(S(=O)(=O)NCc3ccc(Cl)c(Cl)c3)c2)cc1	·	·	·	-1.2%
CC(C)(C)OC(=O)N[C@@H](Cc1ccccc1)c1nnc(S(=O)(=O)Cc2ccccc2)o1	·	?	·	17.8µM*
COC(=O)c1c(NC(=O)CCCOc2cccc(C)c2)sc2c1C(C(=O)OC)CC2 (configuration not stated)	·	·	·	-1.2%
O=C(NN=Cc1ccc(O)c(O)c1)c1ccccc1	-3.2%	·	8.7%	·
O=C(Cn1c(=O)n(Cc2ccc(C(=O)NCc3ccc4c(c3)OCO4)cc2)c(=O)c2ccccc21)Nc1cccc(Cl)c1	·	·	·	-0.9%
O=C(Nc1ccccc1Cl)NC1CCCCCCC1	11.4%	35.5µM*	0.8%	2.7%
Cc1nc(CS(=O)(=O)c2ccccc2)cc(Sc2ccc(Cl)cc2)n1	-8.8%	3.98µM*	-1.7%	0.4%
COc1ccc(/C=C2/SC(=O)N(CCC(=O)Nc3ccc(C)cc3)C2=O)cc1OC	·	-1.6%	·	-7.2%
O=C(NCCc1ccccc1)c1ccc2nc(-c3ccco3)c(-c3ccco3)nc2c1	-19.2%	15.8µM*	1.4%	-8.6%
CCOC(=O)c1noc2ncn(CC(=O)Nc3cccc(Cl)c3)c(=O)c12	·	·	·	2.0%
O=C(COc1ccccc1C(=O)N/N=C\c1ccc(O)c(O)c1)N/N=C/c1ccc(O)c(O)c1	-6.3%	39.8µM*	?	?
CCc1cc2c(cc3c(=O)n(CCCC(=O)NCc4cccc(Br)c4)ncn32)s1	·	·	·	12.2%
Cc1nc(CS(=O)(=O)c2ccccc2)cc(N2CCN(c3ccccc3F)CC2)n1	31.4%	0.7%	1.8%	-6.3%
C=CCOC(=O)C1=C(C)NC(SCC(=O)Nc2ccc(C)c(Cl)c2)=C(C#N)C1c1ccco1 (configuration not stated)	31.0%	7.94µM*	-1.0%	?
COc1ccc(-c2oc3ncn4nc(-c5ccccc5O)nc4c3c2-c2ccc(OC)cc2)cc1	·	·	·	10.1%
Cc1cc(C)c(NC(=O)CSc2nc3ccccc3c3nc(CCn4cncc4C)nn23)c(C)c1	·	·	·	-5.5%
Cc1ccc(C(=O)N/C(=C\c2ccccc2F)c2nc(=S)[nH][nH]2)cc1	-10.7%	25.1µM*	49.9%	-1.7%
N#CCNC1CC(=O)N(c2ccc(F)cc2)C1=O (configuration not stated)	25.1µM*	-19.8%	-4.7%	-13.0%
CCN(CC)c1ccc(NC(=O)c2sc3ccccc3c2Cl)cc1	·	·	·	15.8%
COc1ccccc1NC(=O)C1=C(C)Nc2nc(SCc3cccc(F)c3)nn2C1c1ccc(C(=O)O)cc1 (configuration not stated)	·	-15.1%	·	-1.6%
COc1ccc(Cl)c2sc(NC(=O)c3ccc(S(=O)(=O)N4CCCC4)cc3)nc12	·	·	·	15.7%
CCc1cccc(CC)c1NC(=O)COC(=O)c1cccc(S(=O)(=O)N2CCc3ccccc3C2)c1	2.2%	17.8µM*	4.3%	-1.2%
COc1cc2c(cc1OC)C(c1ccc(-c3cc(Cl)ccc3Cl)o1)=NCC2	-0.3%	2.7%	-13.1%	-10.8%
SMILES	RE007 growth inh	AmpC inh no detg	AMA1 RON2 block	AmpC inh detg
O=C(CC1SC2=NCCN2C1=O)Nc1ccccc1 (configuration not stated)	-3.3%	-8.9%	-1.2%	0.0%
CC(C)=C1C2C=CC1C1C(=O)N(c3ccc4c(c3)OCO4)C(=O)C21 (configuration not stated)	31.6µM*	-21.3%	18.7%	-1.6%
COC(=O)c1c(NC(=O)c2ccc(S(=O)(=O)N3CCCCC3)cc2)sc2c1CCN(C)C2	·	·	·	2.1%
C=CS(=O)(=O)c1sc(Cl)c(N2CCOCC2)c1[N+](=O)[O-]	-25.3%	28.2µM*	-22.4%	?
COc1cc(/C=C2\SC(N)=NC2=O)ccc1OCC(=O)Nc1ccc(C)cc1	19.0%	10µM*	9.9%	?
Cc1cc(NC(=O)CSc2ncnc3sccc23)no1	4.5%	-14.7%	-4.2%	?
CCOC(=O)c1ccc(NC(=O)Cn2nnc(-c3ccccc3F)n2)cc1	-9.4%	35.5µM*	11.0%[11.6 µM]	-1.8%

Assay outcomes as filed in PubChem BioAssay.
